In the supplement of paper PMC3545927:
The list shows a part of the results. The true hit rate is not given.

B1: HC2179 (peptide)
chain: CAEPVTSTWVAGNASASA
B2: FS-2962 (peptide)
chain: CARKKREIRSAGNASASA
B3: FS-1284 (peptide)
chain: CASSNRLARFAGNASASA
B4: FS-2690 (peptide)
chain: CARKKKGKADAGNASASA
B5: FS-373 (peptide)
chain: CARFARYYRDAGNASASA
B6: FS-1856 (peptide)
chain: CARKKRGYRDAGNASASA
B7: HC514 (peptide)
chain: CASSIASWAIAGNASASA
B8: HC14 (peptide)
chain: CAMEECSQHLAGNASASA
B9: FS-1082 (peptide)
chain: CASMGREIRSAGNASASA
B10: FS-1419 (peptide)
chain: CASSNRSYRDAGNASASA
B11: FS-2963 (peptide)
chain: CARKKREITEAGNASASA
B12: HC2068 (peptide)
chain: CAVVCCSMWYAGNASASA
B13: HC1515 (peptide)
chain: CACGNTLTCYAGNASASA
B14: HC733 (peptide)
chain: CARGDSRGSLAGNASASA
B15: FS-2092 (peptide)
chain: CARSSRDSSAAGNASASA
B16: FS-431 (peptide)
chain: CAGRCREKRRAGNASASA
B17: FS-3097 (peptide)
chain: CARSSRSNGRAGNASASA
B18: HC1517 (peptide)
chain: CALTCYIKARAGNASASA
B19: FS-1141 (peptide)
chain: CAMWHREKRRAGNASASA
B20: FS-377 (peptide)
chain: CARSSREKRRAGNASASA
B21: FS-714 (peptide)
chain: CARSSRHPRRAGNASASA
B22: NG3 (peptide)
chain: CAPQGDAAQKAGNASASA
B23: HC238 (peptide)
chain: CAVRVLEDGVAGNASASA
B24: FS-2671 (peptide)
chain: CARGKRHLQGAGNASASA
B25: HC211 (peptide)
chain: CARGSRPSWGAGNASASA
B26: FS-2018 (peptide)
chain: CARGKRSLDGAGNASASA
B27: FS-2086 (peptide)
chain: CARSFRSGDGAGNASASA
B28: HC2382 (peptide)
chain: CAEVPCHQPSAGNASASA

Molecular target: furin, P09958
Sequence (P09958 whole entry): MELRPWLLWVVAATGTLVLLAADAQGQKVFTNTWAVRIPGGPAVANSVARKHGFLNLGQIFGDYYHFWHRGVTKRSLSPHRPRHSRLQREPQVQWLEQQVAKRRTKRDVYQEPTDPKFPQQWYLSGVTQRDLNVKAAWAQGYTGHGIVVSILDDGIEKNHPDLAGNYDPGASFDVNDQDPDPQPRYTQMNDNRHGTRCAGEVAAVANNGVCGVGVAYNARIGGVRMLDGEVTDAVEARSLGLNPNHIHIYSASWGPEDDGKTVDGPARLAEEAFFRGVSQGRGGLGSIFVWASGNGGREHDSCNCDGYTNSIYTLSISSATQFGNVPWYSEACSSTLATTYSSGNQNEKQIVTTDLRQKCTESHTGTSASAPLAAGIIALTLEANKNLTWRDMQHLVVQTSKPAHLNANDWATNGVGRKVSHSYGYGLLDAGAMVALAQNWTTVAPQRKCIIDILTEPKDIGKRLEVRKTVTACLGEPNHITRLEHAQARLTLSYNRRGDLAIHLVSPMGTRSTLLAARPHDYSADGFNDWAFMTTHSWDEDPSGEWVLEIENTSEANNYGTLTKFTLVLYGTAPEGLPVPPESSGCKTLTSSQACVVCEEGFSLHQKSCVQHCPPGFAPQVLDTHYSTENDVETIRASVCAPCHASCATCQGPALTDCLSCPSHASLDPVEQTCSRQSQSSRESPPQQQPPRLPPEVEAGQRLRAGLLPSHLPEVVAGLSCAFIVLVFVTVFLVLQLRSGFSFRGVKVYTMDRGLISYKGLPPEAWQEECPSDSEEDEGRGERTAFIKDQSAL
Experiment: furin cleavage Z-score vs untreated control; higher = more cleavage, active = 3.5 or more, inactive = 1 or less, 8 variable residues between constant flanks
Procedure, shortened: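 The cleavage Z-score was derived for purified furin acting on 8-mer peptides held on magnetic beads and fused to a cDNA oligonucleotide. Digests lasted 7.5, 15 or 30 min at 1:10 enzyme:substrate in 50 mM HEPES pH 7.5 with CaCl2 and NaCl. Sequencing counts of released DNA, log-transformed against furin-free reactions, were lowess-adjusted and scaled by median absolute deviation.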

Row | Sequence | furin cleavage Z-score (7.5 min) | furin cleavage Z-score (15 min) | furin cleavage Z-score (30 min)
1 | B1 | 1.29 | -0.789 (inactive) | 0.354 (inactive)
2 | B2 | 14.3 (active) | 12.6 (active) | 10.5 (active)
3 | B3 | 3.54 (active) | 4.58 (active) | 6.02 (active)
4 | B4 | 0.358 (inactive) | -1.8 (inactive) | -1.17 (inactive)
5 | B5 | 4.68 (active) | 4.65 (active) | 5.39 (active)
6 | B6 | 10.5 (active) | 11.2 (active) | 8.83 (active)
7 | B7 | 0.395 (inactive) | 0.651 (inactive) | 2.3
8 | B8 | 1.42 | 0.653 (inactive) | 1.44
9 | B9 | 4.08 (active) | 3.82 (active) | 3.6 (active)
10 | B10 | 2.48 | 3.58 (active) | 4.08 (active)
11 | B11 | 11.3 (active) | 12.7 (active) | 9.25 (active)
12 | B12 | 1.14 | -0.944 (inactive) | 0.031 (inactive)
13 | B13 | -0.25 (inactive) | -2.28 (inactive) | -1.28 (inactive)
14 | B14 | -0.929 (inactive) | -0.316 (inactive) | -0.341 (inactive)
15 | B15 | -0.528 (inactive) | -0.415 (inactive) | -0.31 (inactive)
16 | B16 | 6.37 (active) | 7.82 (active) | 6.78 (active)
17 | B17 | -1.39 (inactive) | -0.51 (inactive) | -1.39 (inactive)
18 | B18 | -0.101 (inactive) | 0.266 (inactive) | 1.28
19 | B19 | 5.25 (active) | 5.23 (active) | 5.34 (active)
20 | B20 | 6.18 (active) | 7.1 (active) | 5.14 (active)
21 | B21 | 5.43 (active) | 9.72 (active) | 6.86 (active)
22 | B22 | -0.23 (inactive) | -2.31 (inactive) | 0.729 (inactive)
23 | B23 | -0.328 (inactive) | -0.295 (inactive) | 0.54 (inactive)
24 | B24 | 8.58 (active) | 8.16 (active) | 8.59 (active)
25 | B25 | -1.28 (inactive) | -0.0322 (inactive) | -1.24 (inactive)
26 | B26 | 10.4 (active) | 10.4 (active) | 8.84 (active)
27 | B27 | 0.521 (inactive) | -1.18 (inactive) | 0.00797 (inactive)
28 | B28 | 0.495 (inactive) | -0.572 (inactive) | 1.13
